# Laboratory results from ChEMBL document CHEMBL3988442, “University of Dundee, Small-Polar-MMV Screening Library” (2021).
# The campaign covered roughly 69,000 compounds. About 420 (0.61%) showed an effect of 50% or more. This excerpt belongs to a sample that is enriched for strong results.
# Target: T1, Histidine--tRNA ligase (Leishmania infantum) (UniProt A4I591)
# T1 sequence (whole entry): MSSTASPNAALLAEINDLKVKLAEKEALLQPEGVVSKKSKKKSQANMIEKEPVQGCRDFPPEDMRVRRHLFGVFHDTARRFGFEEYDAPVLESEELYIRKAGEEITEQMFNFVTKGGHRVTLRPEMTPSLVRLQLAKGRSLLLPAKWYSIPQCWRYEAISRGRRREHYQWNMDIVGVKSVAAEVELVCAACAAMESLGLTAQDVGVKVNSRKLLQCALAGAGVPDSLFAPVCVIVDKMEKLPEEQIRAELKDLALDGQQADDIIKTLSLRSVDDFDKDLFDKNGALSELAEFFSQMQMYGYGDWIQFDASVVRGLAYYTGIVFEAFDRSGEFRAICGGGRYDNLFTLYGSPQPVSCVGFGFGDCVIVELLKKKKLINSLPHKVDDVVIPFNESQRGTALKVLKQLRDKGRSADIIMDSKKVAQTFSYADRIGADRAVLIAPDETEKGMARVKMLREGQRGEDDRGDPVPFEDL
# Assay: Leishmania infantum Histidine tRNA synthetase (LdHisRS)
# Type: functional
# Parameters: scale not given: in the data most compounds retested in dose-response had high values
# Conditions: 30 µM
row,SMILES,Percent Effect
1,CN(C)C[C@H]1OC[C@@H]2CN(C(=O)NCc3cccc(F)c3)CC[C@@H]21,0%
2,COC(=O)N1C[C@H]2CC[C@@H]1CN(Cc1cscn1)C2,22.9%
3,COc1cccc(CNc2nc(N3CCOCC3)ns2)c1OC,13.5%
4,CCOc1ccc2nc(CN3CCC(CNC(C)=O)C3)ccc2c1 (centres undefined),37.3%
5,COCC(=O)N1C[C@H]2CNC[C@@]2(C(=O)NCc2snnc2C)C1,18.6%
6,Cc1ccc(-c2nnc(CN3CCOC(Cn4cncn4)C3)o2)cc1 (centres undefined),3.39%
7,FC1(F)CCN(c2ccccc2)CC12CCN(c1ncccn1)C2 (centres undefined),21.4%
8,COc1cccn(CC(=O)N2CCC3(CCNCC3)C2)c1=O,116%
9,O=C1OCCN1CC(=O)N1C[C@H]2CC[C@@H]1CN(Cc1cscn1)C2,-18.2%
10,CNC(=O)[C@H]1C[C@@H]2CCN(Cc3ccc4c(c3)OCO4)C[C@@H]2O1,14.6%
11,CCC(=O)Nc1cc(Br)cnc1OCC(F)(F)F,14%
12,C[C@]12CCCCN(C(=O)c3ccccn3)[C@H]1CCCC(=O)N2,7.37%
13,O=C(C1CCOCC1)N1C[C@H]2C[C@H](OCc3ccccc3)C[C@H]2C1,12.9%
14,O=C1CC[C@H](C(=O)Nc2cnn(-c3ccccc3Br)c2)N1,7.32%
15,CCCN(CCC)C(=O)c1cnn(C)c1C,-4%
16,Cn1nc2c(cc1=O)CN(Cc1nc(-c3ccsc3)no1)CC2,27.6%
17,Cc1ccc(N2CCc3sc(C(=O)N4CCOCC4)cc32)nn1,50%
18,CC(=O)Nc1ccc2nc(-c3nccn3CCCN(C)C)ccc2c1,12.8%
19,Cc1nc(CN(C)C2CCN(Cc3ccc4ccccc4n3)C2)no1 (centres undefined),53.1%
20,CC(C)CC(=O)N1CC[C@H]2N(C)CC[C@@]2(C(=O)Nc2ccccc2)CC1,15.4%
21,Cc1nc(C)n(CC2CCCN2Cc2nc3ccccc3nc2C)n1 (centres undefined),17.6%
22,COc1ccc(C2CCCN2c2nnc(C)s2)c(OC)c1 (centres undefined),6.25%
23,CN(C)C(=O)Cc1ccccc1NCc1cccc2cccnc12,13.6%
24,N#Cc1ccsc1N1CCC(Sc2ncc[nH]2)C1=O (centres undefined),20.4%
25,Cc1csc(CNc2cccc(OCCN3CCCC3)c2)n1,23.2%
26,Cn1nc2c(cc1=O)CN(c1nc3ccccc3s1)CC2,90.9%

row,SMILES,Percent Effect
1,O=C1CO[C@H]2CN(S(=O)(=O)c3ccccc3)C[C@H]2N1CC1CCCCC1,27.8%
2,COc1cc(CC(=O)Nc2cccc(C(=O)N(C)C)n2)ccc1C,54%
3,CCCc1nc(CNC2(c3nccs3)CCCC2)cs1,15.1%
4,Cc1ccc(C)c(CC(=O)Nc2cccc(C(=O)N(C)C)n2)c1,17.1%
5,Cc1ccccc1CCC1CCCN(C(=O)Cc2cc(=O)[nH]c(N)n2)C1 (centres undefined),18.3%
6,O=C(Nc1c(N2CCCC2)cccc1N1CCCC1)c1cnccn1,30.8%
7,CCCn1cc(NC(=O)c2ccc(NC(=O)NC3CC3)cc2)ccc1=O,92.8%
8,c1cncc(-c2ccc3c(c2)CCC32CCN(Cc3ccco3)CC2)c1,44%
9,O=C(NCCc1ccncc1)[C@@H]1CC[C@@H]2[C@@H](CCN2Cc2ccco2)O1,20%
10,Cc1nnc(N2C[C@H](OCc3cccnc3)[C@H]3OCCC[C@H]32)s1,24.3%
11,CSc1ccccc1C(=O)N1C[C@H]2CC[C@@H]1CN(C(=O)C1CCC1)C2,14.5%
12,CC(C)(C)CC(=O)N1CC[C@H]2NC(=O)N(Cc3ccccc3)C(=O)[C@H]21,30.6%
13,Cc1cccc(CN2CC[C@@H]3[C@@H]2CCN3C(=O)c2cc(C)oc2C)n1,25.6%
14,Cc1ccc2[nH]c(CO[C@H]3CN(C(=O)C4CC4)C[C@H]3F)nc2c1,4.05%
15,c1cc2nccc(CC3CCCN(C4CCOCC4)CC3)c2cn1 (centres undefined),22.7%
16,Cc1ccsc1C(=O)Nc1cc(Br)c(=O)n(C)c1,107%
17,O=C(Nc1cccnc1)[C@H]1C[C@@H]2CN(Cc3ccc(F)cc3)C[C@H]1O2,10%
18,CCn1nc2c(cc1=O)CN(Cc1nc(-c3ccco3)no1)CC2,33%
19,Cc1ccccc1CC(C)(C)NC(=O)COc1cccc(C(N)=O)c1,22.1%
20,Cc1cc(C(=O)N2C[C@H]3CC[C@@H]2CN(C)C3)ccc1Cl,7.14%
21,CC(C)c1nc(CN2CCCCC2)cs1,0%
22,COC[C@@]12CCC[C@@H]1CN(C(=O)COC1CCCC1)C2,0%
23,COc1ccccc1CN1C(=O)O[C@@H]2CN(C(C)C)C[C@@H]21,3.33%
24,O=C(C1CCC1)N1CCN(Cc2ccc(F)cc2)[C@H]2CS(=O)(=O)C[C@H]21,17.8%
25,Cn1ccc2c(-c3cc(N)nc(N4CCOCC4)n3)ccnc21,19.1%
26,COc1cccc(CNc2cc(C)nc(-c3ccncc3)n2)c1OC,52%

row,SMILES,Percent Effect
1,Fc1ccc(F)c(CN2CCC(c3cc4ncccc4cn3)CC2)c1,35.2%
2,O=C(NC1CC(F)(F)C1)[C@]12COC[C@H]1CN(Cc1ccccc1)C2,24%
3,COC(=O)C1CCN(c2cc(C)nc(-c3ccncc3)n2)CC1,37.6%
4,c1cncc(N2CCC3(CCCN(c4ccncc4)C3)CC2)c1,15.3%
5,CN(C)CC(=O)N1CCCC1c1ccccn1 (centres undefined),8.63%
6,Cc1csc(CN2CC[C@H]3C(=O)N(c4cccnc4)CCO[C@H]3C2)n1,23.1%
7,O=C(CO)N1CCC(F)(F)C2(CCN(c3ccccc3)C2)C1 (centres undefined),23.1%
8,O=C([C@H]1C[C@@H]2[C@@H](C1)OCCN2CC1CC1)N1CCCC1,19.3%
9,O=C1CC(c2ccc(O)cc2)c2sc(C(=O)O)c(-c3ccccc3)c2N1 (centres undefined),20.8%
10,CN(C)C[C@@H]1C[C@@H]2CN(C(=O)Cc3cccs3)CC[C@@H]2N1C,6.42%
11,O=c1[nH]c2cc3c(cc2cc1CN1CCCC1c1ccccn1)CCC3 (centres undefined),43.4%
12,O=C(Nc1c(N2CCCC2)cccc1N1CCCC1)c1cnsn1,15.4%
13,O=C1CC[C@H]2CN(c3ncc(F)cn3)CC[C@H]2N1CCc1ccccn1,4.84%
14,COc1cc(F)c(S(=O)(=O)Nc2cnc(O)cc2C)cc1OC,97.6%
15,Cc1cc(F)ccc1NC(=O)Cn1cc(C(=O)O)ccc1=O,21.7%
16,CSc1ccccc1CN1C[C@@H]2CC[C@H](C1)N(CC1CC1)C2=O,21.6%
17,c1ccc(-c2cc(CN3C[C@@H]4CC[C@H](C3)N(CC3CC3)C4)on2)cc1,26.7%
18,Cc1cccc(C(=O)N2CCn3cnc(COCC4CC4)c3C2)c1,34.5%
19,NCC1Cc2cccc(-c3nccc(N4CCC(O)CC4)n3)c2O1 (centres undefined),34.3%
20,NCCc1cccc(CN2CCN(c3cccc(Cl)c3)C(=O)C2)c1,14.8%
21,COc1ccc2c(c1)CC(NCc1cccc(NC(C)=O)c1)CC2 (centres undefined),43.6%
22,O=C(NC1CC1)[C@H]1C[C@H]2OCC[C@H]2N(Cc2ccc(F)cc2)C1,2.78%
23,Cc1ccccc1CN1C[C@@H]2COC[C@]2(CNC(=O)C2CCC2)C1,13.9%
24,NC(=O)c1cnc2n1CCN(C(=O)c1ccc(Cn3cccc3)cc1)C2,63.2%
25,c1cncc(-c2ccc3c(c2)CCC32CCNCC2)c1,20%
26,CCn1nc2c(cc1=O)CN(CC1CCCCO1)CC2 (centres undefined),0%

row,SMILES,Percent Effect
1,CC(C)[C@H](NS(C)(=O)=O)C(=O)NCc1cc(-c2ccco2)nn1C,8.57%
2,CCCN(C(=O)c1cccnc1)c1nc2c(s1)CCc1c-2cnn1C,101%
3,O=C(NC1CCCC1)N1C[C@H]2CN(c3ccccn3)C[C@@]2(C(=O)O)C1,3.92%
4,O=C1COC2(CCN(Cc3ccoc3)CC2)CN1CCn1cccn1,21.4%
5,O=C1[C@H]2CN(C3CCOCC3)C[C@H]2CN1Cc1cccc(F)c1,19.7%
6,CC(C)n1nc2c(cc1=O)CN(c1nc3ccccc3s1)CC2,18.2%
7,O=C(C1=NN(Cc2ccccc2)c2ccccc2S1(=O)=O)N1CCCC1,53.9%
8,CCc1ncc2c(n1)CN(Cc1nc(-c3ccccn3)no1)CC2,22.7%
9,Cn1cc(CNc2cnn(CCO)c2)c(-c2ccncc2)n1,21.9%
10,CNC(=O)[C@@]12CCO[C@@H]1CCN(S(=O)(=O)c1ccccc1C)C2,5%
11,CCn1nc2c(cc1=O)CN(Cc1nc3ccccc3c(=O)[nH]1)CC2,25%
12,Cc1ccc(CN2CC[C@H]3[C@H]2CCN3S(C)(=O)=O)s1,20%
13,O=C(O)CNc1cc(-c2nccnc2N2CCCC2)c2cc[nH]c2n1,20.2%
14,c1coc(CN2CCO[C@H]3[C@@H](OCC4CC4)CC[C@@H]32)c1,9.62%
15,CC(=O)Nc1ccc(CN(C)Cc2snnc2C)cc1,16.3%
16,Cc1cc(-c2c(C)c(-c3cnn(C)c3)nc(N)c2C#N)oc1C,22.4%
17,CNc1[nH]nc(N)c1C(=O)Nc1ccc(OC)cc1,27.5%
18,O=C(NCc1cccnc1N1CCc2ccccc2C1)c1cnc[nH]1,18.6%
19,Cc1cc(-c2nn(C)c(Cl)c2CN2CC[C@H](CO)[C@@H](O)C2)no1,2.78%
20,COc1cnc(N2CC(N3CCOCC3)C2)nc1-c1ccnn1C,92.2%
21,CC(C)CC(=O)N1C[C@@H]2CCN(c3ncccn3)C[C@@H]2C1,17.1%
22,O=C(O)c1ccccc1-c1ccc(CN2CC(c3ccncn3)C2)o1,29.4%
23,CCC1=NN2C(=N)/C(=C\c3cccn3-c3ccc(Br)cc3)C(=O)N=C2S1,11%
24,Cn1nc2c(cc1=O)CN(Cc1nnc(-c3ccco3)o1)CC2,76.6%
25,Cc1nc(COC[C@@H]2CC[C@H]3[C@H](CCN3C(=O)C3CC3)O2)cs1,14.7%
26,CCS(=O)(=O)Nc1ccc2c(c1)C1(CCOCC1)CN2C,51.5%
